# Experimental data reported in PubChem BioAssay AID2314 (National Center for Advancing Translational Sciences (NCATS), 2010).
# Out of some 300,000 compounds screened, about 37,000 (12%) were called active. Cut-off read from the data, not from the text of the source: active = max response mostly above about 13% (no sharp cut-off); inactive = mostly below about 14%. This excerpt belongs to a sample that is enriched for actives.
# Test: Cycloheximide Counterscreen for Small Molecule Inhibitors of Shiga Toxin; note: read at 38.3 µM for the half of the compounds with a filed dose; 0% is about no effect
# Conditions: cell reporter, cycloheximide protein synthesis inhibition counterscreen; hits give high values
row,Compound,max response
1,O=C(c1c(F)cccc1Cl)N1CCN(c2ccccn2)CC1,-8.36% (inactive)
2,Cc1ccc(C(C[N+](=O)[O-])c2c(C)cc3ccccn23)cc1 (stereo unspecified),-2.05% (inactive)
3,Cc1nc2ccccc2n1CC(O)c1ccccc1 (stereo unspecified),-1.62% (inactive)
4,CCNc1nc(NCC)nc(N/N=C/c2ccc(O)c(OC)c2)n1,7.49% (inactive)
5,COC(=O)COc1cccc2c(=O)n(CC(=O)NCc3ccccc3)ccc12,-1.91% (inactive)
6,O=C(Cn1c(N2CCN(C/C=C/c3ccccc3)CC2)nc2ccccc21)c1ccccc1,8.47% (inactive)
7,c1cnc(N2CCN(c3ccc4ccccc4n3)CC2)nc1,53% (active)
8,COc1ccc(C(C(=O)NCc2ccccc2)N(Cc2cccs2)C(=O)c2cnccn2)cc1 (stereo unspecified),0.798% (inactive)
9,CN1CCN(/N=C/c2ccc(-c3ccc([N+](=O)[O-])cc3)o2)CC1,31.4% (active)
10,CCOC(=O)C(=O)Nc1nc(-c2ccccc2)c(CC)s1,-3.08% (inactive)
11,COc1cccc2cc(-c3cc(=O)oc4cc(C)c(O)cc34)oc12,8.46% (inactive)
12,O=C(N/C(=C\c1ccc(O)cc1)C(=O)N1CCCCC1)c1ccccc1,-0.421% (inactive)
13,Cc1ccc(C(=O)Nc2ccccc2C(=O)NC2CCCCC2)cc1S(=O)(=O)N1CCOCC1,12% (inactive)
14,CN(C(=O)c1ccccc1)c1nccnc1C#N,-1.74% (inactive)
15,CN(C)S(=O)(=O)c1ccc2oc(SCC(=O)Nc3ccccc3F)nc2c1,40% (active)
16,CC1C(=O)Nc2ccc(S(=O)(=O)N3CCN(c4ccccc4F)CC3)cc2NC1=O (stereo unspecified),-4.25% (inactive)

row,Compound,max response
1,Cn1c(=O)c2c(nc(Br)n2CCSc2nc3ccccc3o2)n(C)c1=O,-1.28% (inactive)
2,Cc1ccc(NC(=O)OCc2cncs2)cc1,28.5% (active)
3,O=C(CSc1ncnc2c1cnn2CCc1ccccc1)Nc1ccc(F)cc1,2.37% (inactive)
4,COc1cccc(/C=N/Nc2cc(C)nc(-c3ccccc3O)n2)c1O,28.6% (active)
5,Cc1nc(Cl)c(C#N)c2c1CCCC2,4.78% (inactive)
6,Cc1ccnc(NC(=O)CCCOc2ccccc2)c1,9.11% (inactive)
7,CC1Cc2cc(/C(O)=C3\C(=O)C(=O)N(Cc4cccnc4)C3c3ccccc3F)ccc2O1 (stereo unspecified),-1.92% (inactive)
8,O=C(O)CCCC(=O)N1N=C(c2ccco2)CC1c1ccco1 (stereo unspecified),-3.77% (inactive)
9,C#CCOc1ccc(/C=C2/C(=O)NN(c3ccccc3)C2=O)cc1OC,-3.05% (inactive)
10,O=C(Cc1nc2ccccc2[nH]c1=O)c1ccc(Cl)cc1,49.5% (active)
11,COc1ccc2nc(SCC(=O)Nc3c(C)cc(C)cc3C)[nH]c2c1,-5.11% (inactive)
12,CCOc1cccc(NC(=O)CC#N)c1,-0.681% (inactive)
13,CCOc1cc(/C=C2\SC(N3CCCCC3)=NC2=O)ccc1O,36.3% (active)
14,Cc1c(C(=O)NC2CCCCC2)oc2ccccc12,39.2% (active)
15,CN(C)c1ccc(C(CNC(=O)c2ccc(F)cc2)c2c[nH]c3ccccc23)cc1 (stereo unspecified),-1.36% (inactive)
